Calls of active or inactive are those of the source.

Test [1] is described as follows: E. coli DRC41 culture turbidity changes, primary screen, E. coli filamentation inducer project, strain DRC41, OD650, 48 h (AID 1152).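 Further: E. coli MC1000 strain DRC41 lacking acrAB efflux pump and sulA.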 Conditions: E. coli DRC41 (acrAB sulA), higher = more signal, called active from +8 up or from −8 down.
A short description of test [2]: small-molecule binders of probe aLefty1, primary screen, biochemical, small-molecule microarray, 635/667 nm fluorescence (AID 1153).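 Further: score merges spot fluorescence with signal-to-noise ratio from the scanned slide images.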 The settings on record: higher = more signal.
A short description of test [3]: PSAC antagonists in infected red cells, primary screen, cell-based, P. falciparum Indochina, OD700, 1 h (AID 1154). Conditions: P. falciparum Indochina infected RBC osmotic lysis, higher = more signal, called active from +8 up or from −8 down.
The nature of test [4]: PSAC antagonists in infected red cells, primary screen, cell-based, P. falciparum Indochina, OD700, 2 h (AID 1155).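 Further: lysis reports solute entry through the parasite surface anion channel PSAC; channel blockers reduce lysis of infected cells.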 The settings on record: P. falciparum Indochina infected erythrocytes, osmotic lysis OD700; higher = more signal, called active from +8 up or from −8 down.
Test [5] can be described thus: osmotic lysis modulators in infected erythrocytes, primary screen, PSAC antagonist project, cell-based, P. falciparum Indochina, OD700, 3 h (AID 1156). The settings on record: higher = more signal, called active from +8 up or from −8 down.
The nature of test [6]: PSAC antagonists in infected red cells, primary screen, cell-based, P. falciparum Indochina, OD700, 18 h (AID 1157). The settings on record: P. falciparum Indochina infected erythrocytes, osmotic lysis OD700, 18 h; higher = more signal, called active from +8 up or from −8 down.
A short description of test [7]: modulators of S6 phosphorylation in cells, primary screen, cell-based, A549, cytoblot, luminescence, serum-stimulated (AID 1158).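 Further: serum-stimulated A549 lung adenocarcinoma cells; signal is phosphorylated S6 detected by cytoblot immunostaining with HRP secondary.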 Conditions: A549 phospho-S6 cytoblot, 5 h, higher = more signal.
The target in test [8] is NADPH oxidase 2 (Homo sapiens) (UniProt P04839). The experiment in a line: NOX2-dependent H2O2 signal modulators, primary screen, NOX inhibitor project, cell-based, HEK293-NOX2, PMA-stimulated, Amplex Red fluorescence (AID 1159). Further: test concentration not given here. The settings on record: 45 min, higher = more signal, called active from +8 up or from −8 down.
Sequence of NADPH oxidase 2 (Homo sapiens) (P04839 whole entry, looked up): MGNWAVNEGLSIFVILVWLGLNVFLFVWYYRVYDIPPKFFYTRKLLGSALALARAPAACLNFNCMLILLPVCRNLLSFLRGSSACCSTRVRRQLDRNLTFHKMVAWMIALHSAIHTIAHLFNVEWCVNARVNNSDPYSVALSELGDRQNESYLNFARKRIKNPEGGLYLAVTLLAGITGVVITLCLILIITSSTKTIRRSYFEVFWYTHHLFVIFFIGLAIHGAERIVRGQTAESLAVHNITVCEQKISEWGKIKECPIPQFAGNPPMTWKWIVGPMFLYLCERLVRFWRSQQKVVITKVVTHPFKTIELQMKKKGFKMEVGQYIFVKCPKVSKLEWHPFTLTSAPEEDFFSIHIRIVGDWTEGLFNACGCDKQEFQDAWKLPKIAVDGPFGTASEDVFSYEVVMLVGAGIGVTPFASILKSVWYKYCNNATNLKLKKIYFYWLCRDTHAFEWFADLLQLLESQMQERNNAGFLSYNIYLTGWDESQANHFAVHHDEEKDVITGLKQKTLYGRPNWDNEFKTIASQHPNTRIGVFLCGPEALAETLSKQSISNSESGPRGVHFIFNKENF
Test [9] concerns the target NADPH oxidase 4 (Homo sapiens) (UniProt Q9NPH5). Description: NOX4-dependent H2O2 signal modulators, primary screen, NOX inhibitor project, cell-based, HEK293-NOX4, tetracycline-induced, Amplex Red fluorescence (AID 1160). Conditions: 45 min, higher = more signal, called active from +8 up or from −8 down.
For test [10], the target named is NADPH oxidase 5 (Homo sapiens) (UniProt Q96PH1). The experiment in a line: NOX5-dependent H2O2 signal modulators, primary screen, NOX inhibitor project, cell-based, HEK293-NOX5, Amplex Red fluorescence (AID 1161). Conditions: HEK293-NOX5, ionomycin, 45 min, higher = more signal.
Sequence of NADPH oxidase 5 (Homo sapiens) (Q96PH1 whole entry, looked up): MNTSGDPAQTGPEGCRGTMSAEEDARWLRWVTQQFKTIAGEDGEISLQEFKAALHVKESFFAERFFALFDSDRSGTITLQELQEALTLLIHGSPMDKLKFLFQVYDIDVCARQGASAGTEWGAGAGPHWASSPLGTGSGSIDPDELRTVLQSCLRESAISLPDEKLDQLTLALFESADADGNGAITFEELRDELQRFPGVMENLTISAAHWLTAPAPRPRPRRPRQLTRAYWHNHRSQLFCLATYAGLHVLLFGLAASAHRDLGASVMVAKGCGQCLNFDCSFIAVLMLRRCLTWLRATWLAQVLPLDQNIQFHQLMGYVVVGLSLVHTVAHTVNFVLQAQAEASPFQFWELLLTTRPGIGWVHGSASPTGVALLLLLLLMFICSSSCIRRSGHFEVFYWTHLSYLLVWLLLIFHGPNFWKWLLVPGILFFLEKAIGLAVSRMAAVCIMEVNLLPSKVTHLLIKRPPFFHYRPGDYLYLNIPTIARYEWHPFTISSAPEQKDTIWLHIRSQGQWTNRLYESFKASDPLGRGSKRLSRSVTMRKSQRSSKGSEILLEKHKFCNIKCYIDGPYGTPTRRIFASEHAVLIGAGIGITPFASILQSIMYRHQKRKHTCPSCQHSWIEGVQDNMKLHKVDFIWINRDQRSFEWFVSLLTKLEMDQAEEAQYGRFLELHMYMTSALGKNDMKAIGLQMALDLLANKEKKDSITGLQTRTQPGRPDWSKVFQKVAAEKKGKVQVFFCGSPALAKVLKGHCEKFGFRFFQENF
Test [11] in a line: A549 cell viability effects, profiling panel, calcein-AM fluorescence, 48 h, basal (AID 1162). Further: test concentration not given here. Conditions: higher = more signal.
Test [12] can be described thus: adipocyte viability effects, profiling panel, cell-based, 3T3-L1 adipocytes, calcein-AM fluorescence, 48 h, basal (AID 1163). Further: test concentration not given here. The settings on record: 3T3-L1 adipocytes viability, higher = more signal.
Test [13] in a line: HepG2 cell viability effects, profiling panel, calcein-AM fluorescence, 48 h, basal (AID 1164). Further: test concentration not given here. Conditions: higher = more signal.
Test [14] is described as follows: MM1S cell viability effects, profiling panel, calcein-AM fluorescence, 48 h, basal (AID 1165).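 Further: viability of MM1S multiple myeloma cells under basal unstimulated conditions; test concentration not given here.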 The settings on record: higher = more signal.
Test [15] can be described thus: basal RPMI8226 viability, no added stimulus, profiling panel, cell-based, calcein-AM fluorescence, 48 h, PK04 Diversity Set (AID 1166).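 Further: cells grown under basal conditions without added stimulus; test concentration not given here.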 Conditions: RPMI8226 myeloma viability, higher = more signal.
The nature of test [16]: basal HepG2 mitochondrial membrane potential changes, profiling panel, cell-based, JC-1 fluorescence, 24 h, 100 nL compound (AID 1167). Further: test concentration not given here. Conditions: higher = more signal.
Test [17] in a line: basal 3T3-L1 adipocyte mitochondrial potential changes, profiling panel, cell-based, JC-1 fluorescence, 3T3-L1 adipocytes, 24 h, 100 nL compound (AID 1168). Further: test concentration not given here. Conditions: JC-1 mitochondrial fluorescence, higher = more signal, called active from +8 up or from −8 down.
The nature of test [18]: basal RPMI8226 mitochondrial membrane potential changes, profiling panel, cell-based, JC-1 fluorescence, 24 h, 100 nL compound (AID 1169). Further: test concentration not given here. Conditions: RPMI8226 myeloma, JC-1 mitochondrial potential fluorescence, higher = more signal.
Test [19] can be described thus: basal MM1S mitochondrial membrane potential changes, profiling panel, cell-based, JC-1 fluorescence, 24 h, 100 nL compound (AID 1170). Further: test concentration not given here. The settings on record: higher = more signal.
Test [20] is described as follows: A549 lung cancer cell viability effects, profiling panel, resazurin fluorescence, 24 h, PK04 Diversity Set (AID 1171). Further: test concentration not given here. The settings on record: higher = more signal, called active from +8 up or from −8 down.

Sequence of NADPH oxidase 4 (Homo sapiens) (Q9NPH5 whole entry, looked up): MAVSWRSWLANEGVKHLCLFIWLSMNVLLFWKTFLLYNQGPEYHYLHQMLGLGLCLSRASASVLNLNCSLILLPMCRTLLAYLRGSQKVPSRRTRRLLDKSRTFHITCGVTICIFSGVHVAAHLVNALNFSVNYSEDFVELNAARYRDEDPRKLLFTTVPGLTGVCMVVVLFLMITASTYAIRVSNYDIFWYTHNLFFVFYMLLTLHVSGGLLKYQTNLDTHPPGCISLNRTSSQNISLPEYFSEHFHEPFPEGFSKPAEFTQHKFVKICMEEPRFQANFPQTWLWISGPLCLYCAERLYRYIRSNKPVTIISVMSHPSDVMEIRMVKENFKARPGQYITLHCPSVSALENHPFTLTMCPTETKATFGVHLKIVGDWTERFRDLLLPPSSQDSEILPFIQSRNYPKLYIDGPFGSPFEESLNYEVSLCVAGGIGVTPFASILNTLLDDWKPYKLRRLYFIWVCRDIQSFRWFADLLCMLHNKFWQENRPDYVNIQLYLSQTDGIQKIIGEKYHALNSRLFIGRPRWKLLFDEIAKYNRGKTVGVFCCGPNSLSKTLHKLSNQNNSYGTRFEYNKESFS

For the molecule `CO[C@H]1COC(=O)CC=C[C@H](C)[C@@H](OC)COC(=O)[C@H](C)COC(=O)CC=C[C@@H]1C`, the z-score in [1] is 0.79 (inactive); in test [3] it was -0.0428 (inactive); in test [4] it was 0.202 (inactive); in test [5], 0.523 (inactive); in [6], 0.13 (inactive); in [7], 0.333. Besides, the z-score is -0.165 (inactive) in test [8]; 0.297 (inactive) in test [9]; -0.12 in [10]; 0.389 in test [11]; -0.376 in [12]; 1.05 in test [13]. In addition, the z-score in test [14] was 0.199; in test [15], -1.03; in test [16], 1.86; in test [17], 0.352 (inactive); in test [18], -0.316; in [19], -0.326. Besides, in test [20], the z-score was -0.132 (inactive). In addition, in test [2], the composite z-score was -0.146.

Regarding `CC(C)=CCCC(C)=CCON=C1C[C@@H](O)[C@@H](O)[C@@H]2[C@@H]3C(=O)N(C[C@@H]4CCCO4)C(=O)[C@@H]3CC[C@H]12`, the z-score in [1] was -0.249 (inactive); in test [3], 2.57 (inactive); in test [4], 0.847 (inactive); in test [5] it was 0.193 (inactive); in test [6] it was 0.55 (inactive); in test [7], 0.659. Further, the z-score in test [8] is 0.0784 (inactive); in test [9], 0.256 (inactive); in test [10], -2.11; in [11], -0.0285; in test [12], -0.789; in test [13], -0.758. Besides, the z-score in test [14] was 0.253; in [15], -0.674; in test [16], -0.915; in test [17], -0.528 (inactive); in test [18], 0.569; in [19] it was -0.789. In addition, in test [20], the z-score is 0.691 (inactive). The composite z-score in [2] was -0.0501.

For the molecule `COC(=O)[C@H](C)NC(=O)CCC1CC(OC(=O)NCc2ccc3c(c2)OCO3)CC2(CCCC(COC(=O)NCC(c3ccccc3)c3ccccc3)O2)O1` (stereo not given in full), the z-score is 0.246 (inactive) in [1]; 17.6 (active) in test [3]; 4.8 (inactive) in [4]; 1.34 (inactive) in [5]; -0.685 (inactive) in test [6]; 3.66 in [7]. The z-score in test [8] is -1.25 (inactive); in test [9], -1.5 (inactive); in test [10], -3.77; in [11] it was -0.641; in test [12], 0.155; in test [13], -2.9. Moreover, the z-score in test [14] is -3.53; in test [15], -3.99; in test [16], -1.01; in test [17], -0.013 (inactive); in [18] it was -0.0228; in test [19] it was -0.794. Besides, the z-score in [20] is 1.76 (inactive). Moreover, the composite z-score in test [2] was -0.0969.

Regarding `CCOC(=O)NN=C1C[C@@H](O)[C@@H](O)[C@@H]2[C@@H]3C(=O)N(c4cccc(Oc5ccccc5)c4)C(=O)[C@@H]3CC[C@@H]12`, the z-score is -0.852 (inactive) in test [1]; 0.999 (inactive) in test [3]; 0.753 (inactive) in [4]; 0.471 (inactive) in [5]; 0.233 (inactive) in test [6]; -0.142 in test [7]. Moreover, the z-score was 0.361 (inactive) in test [8]; -0.0548 (inactive) in [9]; -2.88 in test [10]; -0.382 in test [11]; 0.279 in [12]; -1.56 in test [13]. The z-score in [14] is -0.454; in test [15], -0.423; in test [16], -0.0933; in test [17], -0.451 (inactive); in test [18] it was -0.0715; in test [19] it was 0.524. In test [20], the z-score was -0.0206 (inactive). The molecule further displayed a composite z-score in test [2] of -0.0984.

Consider `C#CCCCON=C1C[C@@H](O)[C@@H](O)[C@@H]2[C@@H]3C(=O)N(c4cccc(Oc5ccccc5)c4)C(=O)[C@@H]3CC[C@H]12`, for which the z-score in test [1] was 0.496 (inactive); in [3], 1.7 (inactive); in [4] it was 0.977 (inactive); in test [5] it was 0.773 (inactive); in test [6] it was 0.232 (inactive); in test [7], -0.203. Moreover, the z-score in test [8] is -0.683 (inactive); in test [9] it was 0.186 (inactive); in test [10] it was -0.676; in test [11] it was 1.08; in [12] it was 0.139; in test [13], 0.411. Besides, the z-score in test [14] was 0.632; in [15], 0.116; in test [16], 0.862; in [17], 0.57 (inactive); in test [18], -0.263; in test [19] it was -1.29. For the same molecule, the z-score in test [20] is 0.19 (inactive). Besides, in test [2], the composite z-score was 0.042.

Turning to `CC(C)CON=C1C[C@@H](O)[C@@H](O)[C@@H]2[C@@H]3C(=O)N(c4ccc(F)cc4F)C(=O)[C@@H]3CC[C@H]12`, the z-score in [1] is -0.619 (inactive); in [3] it was 1.17 (inactive); in test [4], -0.996 (inactive); in [5], 0.12 (inactive); in test [6], -1.09 (inactive); in test [7] it was -0.0969. Further, the z-score in test [8] was -1.13 (inactive); in test [9], 0.632 (inactive); in [10], 0.178; in test [11] it was 0.0042; in test [12], -0.934; in test [13] it was -0.222. Also, the z-score was 0.597 in test [14]; -0.567 in test [15]; 0.861 in [16]; -0.131 (inactive) in test [17]; 0.541 in [18]; -1 in [19]. In addition, in test [20], the z-score was 0.495 (inactive). In [2], this molecule returned a composite z-score of 0.144.

For `CC[C@@H](c1ccccc1)n1c(=O)n2n(c1=O)[C@H]1[C@H](O)[C@@H]3O[C@@H]3C(=NOC[C@@H](O)COCc3ccco3)[C@H]1CC2`, the z-score in test [1] was -0.389 (inactive); in test [3], 1.34 (inactive); in [4], -0.339 (inactive); in test [5], -0.18 (inactive); in test [6], -0.381 (inactive); in test [7], 0.225. Besides, the z-score in test [8] is -0.892 (inactive); in test [9], 0.796 (inactive); in test [10], 1.36; in [11], -0.335; in test [12], -0.193; in [13] it was -0.378. The z-score in test [14] was -0.0533; in [15], -0.736; in [16] it was -1.44; in test [17], -0.368 (inactive); in test [18], -0.465; in test [19], 0.432. In [20], the z-score is 0.0367 (inactive). Besides, the composite z-score in test [2] was -0.89.

Consider `CO[C@H](C1CCCCC1)[C@H](C)C=CCC(=O)OCCCc1ccccc1`, for which the z-score in test [1] was 0.101 (inactive); in test [3] it was 1.56 (inactive); in test [4] it was 0.726 (inactive); in test [5], -1.17 (inactive); in [6], 0.22 (inactive); in test [7] it was -0.285. Besides, the z-score is 0.435 (inactive) in test [8]; -3.56 (inactive) in [9]; -2.56 in [10]; 0.19 in test [11]; -0.518 in [12]; -0.0782 in test [13]. Further, the z-score in test [14] is -0.237; in test [15], 0.182; in test [16], 0.639; in [17] it was -0.249 (inactive); in test [18], 0.773; in test [19] it was -0.199. Moreover, in [20], the z-score was 0.301 (inactive). Moreover, the composite z-score in test [2] is -0.194.

For the molecule `COc1cccc([C@H]2Oc3ccc(OC)cc3C(=NOC(C)CN3CCCCc4nc(C)c(C)cc43)[C@@H]2O)c1` (stereo not given in full), the z-score in test [1] is 0.751 (inactive); in test [3], 1.82 (inactive); in [4] it was 0.59 (inactive); in [5] it was 0.32 (inactive); in [6] it was 0.342 (inactive); in test [7], -0.887. Besides, the z-score in test [8] was -2.44 (inactive); in test [9], -0.284 (inactive); in test [10] it was -0.892; in [11] it was 0.217; in test [12], -0.527; in test [13] it was 0.0117. For the same molecule, the z-score was -1.02 in test [14]; -0.836 in [15]; -0.108 in test [16]; -0.832 (inactive) in [17]; -0.00251 in test [18]; -0.144 in test [19]. For the same molecule, the z-score in test [20] was -0.565 (inactive). The molecule further showed a composite z-score in test [2] of -0.103.

Values taken from PubChem BioAssay.
